Measurements published in the supplement of paper PMC3724861.
The full list was thinned out, with hits kept by preference. No count for the full screen is at hand. A number with no mark means an inactive call.

tested on: T1, Caupolican (Caup) homeodomain DNA-binding domain; test: PBM E-score (8-mer, recovered from the published 9-mer minima) (E-score (dimensionless, -0.5 to 0.5)); Drosophila protein; higher = stronger relative binding preference, active = 0.31 or more
T1 sequence: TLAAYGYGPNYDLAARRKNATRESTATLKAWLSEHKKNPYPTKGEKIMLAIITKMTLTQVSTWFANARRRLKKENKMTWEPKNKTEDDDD
Experimental: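 Protein binding microarray (PBM): in vitro transcribed/translated Caupolican (Caup) homeodomain DNA-binding domain (residues 214-303) applied at 100 nM to a universal 8-mer PBM array (Agilent AMADID 015681). The 8-mer enrichment score (E-score, range -0.5 to 0.5) was computed, and each 9-mer score is the minimum E-score of its two constituent 8-mers. The E-score is the same for a 9-mer and its reverse complement; 0.31 is the stated binding threshold.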

| Sequence | PBM E-score |
| --- | --- |
| GACATCAA | 0.296 |
| CTGGCCAG | -0.181 |
| AACAACCA | ≥ 0.324 (active) |
| TCATGTCA | 0.391 (active) |
| ATAGCTCG | -0.0531 |
| GACATGTC | 0.437 (active) |
| CACTACAC | 0.206 |
| AAACGTGT | 0.31 (active) |
| AGATTAGG | 0.00061 |
| AGTTTTCC | -0.0223 |
| GCATAACA | 0.255 |
| AAAGCCCC | -0.238 |
| CGTGTATC | 0.258 |
| GGGTGTGA | -0.0838 |
| CATGACTA | 0.198 |
| GAATCGGA | -0.0551 |
| CACAACAC | 0.265 |
| ACGTGGTA | 0.132 |
| CAAGTAGG | -0.00819 |
| CGATGTCC | 0.143 |
| CGGTGTGA | 0.0901 |
| ACGACTGC | -0.0879 |
| AGCGAGCT | -0.108 |
| GATGTATA | 0.295 |

| Sequence | PBM E-score |
| --- | --- |
| CCGGACAG | 0.0176 |
| ACAACTCT | 0.147 |
| CAAACACG | 0.315 (active) |
| ACATGTTC | 0.455 (active) |
| ACATGATA | 0.413 (active) |
| GTTGTACA | 0.388 (active) |
| AATGTCAG | 0.197 |
| GGCTTGAA | -0.103 |
| AGTGTACG | 0.152 |
| AGTGTATC | 0.186 |
| CTGGTAAC | 0.115 |
| GCTACAAC | 0.169 |
| CGTCATAA | 0.081 |
| ATCGGGGG | -0.264 |
| TATATATA | 0.216 |
| AGATTAGC | -0.0125 |
| CTTAACAA | 0.228 |
| GTATTACA | 0.288 |
| ACAGTAAA | 0.124 |
| TCAAGCAA | 0.0149 |
| GCCCGTCC | -0.243 |
| CGTGTCAG | 0.276 |
| CAGCCTCC | -0.292 |
| CTTGGTAA | 0.0467 |

| Sequence | PBM E-score |
| --- | --- |
| GCCATGGA | -0.137 |
| ATTATTAA | 0.191 |
| GACCGAGA | -0.103 |
| ATATACAG | 0.186 |
| AGACGCGC | -0.0474 |
| GACATGGA | 0.345 (active) |
| CATGTCTA | 0.359 (active) |
| ACACATAA | 0.291 |
| AAATACAG | 0.132 |
| CGAACAAA | 0.157 |
| TAAACATA | ≥ 0.367 (active) |
| AATCACTG | 0.0918 |
| TGCAAAAA | 0.0586 |
| AATGTATA | 0.271 |
| CTTGGTCA | -0.0643 |
| CTTGTATA | 0.353 (active) |
| TAATGTCA | 0.258 |
| CTCGTACA | 0.238 |
| CTGTCGTA | 0.124 |
| CAAATGTA | 0.294 |
| CCTCTGCC | -0.243 |
| AACAAAAA | 0.141 |
| TCAACAAA | 0.157 |
| AGTGCGGG | -0.187 |

| Sequence | PBM E-score |
| --- | --- |
| GAATAGTC | -0.00141 |
| GAATGTTA | 0.234 |
| ACTCAGCA | 0.0319 |
| AAGGTTAG | -0.0357 |
| CAGACTGC | -0.0434 |
| AACACCTA | 0.183 |
| CCTGTAAC | 0.176 |
| CATGTTGG | 0.285 |
| ATTACACA | ≥ 0.332 (active) |
| CCTACATC | 0.144 |
| ATATGTCG | 0.302 |
| AGTGGGTC | -0.178 |
| TCGGCAAA | -0.0466 |
| ACCATGGC | 0.0502 |
| CTTGTGCA | 0.18 |
| AACTTCAT | 0.108 |
| ACATGTTA | 0.452 (active) |
| CATACCGC | -0.0667 |
| CCTTTGTA | 0.138 |
| TTACACAA | 0.311 (active) |
| AATATTGC | 0.153 |
| GCACAAGA | 0.0557 |
| CCAACACA | 0.17 |
| TCTCACAA | 0.048 |

| Sequence | PBM E-score |
| --- | --- |
| CTTCCAAG | -0.0467 |
| ACACGACA | ≥ 0.386 (active) |
| CTATTAGC | 0.0355 |
| CCTGTTCG | 0.0935 |
| TCTTGGCA | -0.0494 |
| AACGCCCG | -0.108 |
| CACAACAA | 0.29 |
| ATGACACC | 0.266 |
| CGTAAATC | -0.00723 |
| CGTACACG | 0.341 (active) |
| AATGTCTA | 0.242 |
| GACATAGA | 0.187 |
| ATCTTGTC | 0.308 |
| TACATACA | 0.415 (active) |
| ATGAACAG | 0.22 |
| TAAGAACA | 0.313 (active) |
| ACATATTG | 0.26 |
| TATGTCGA | 0.323 (active) |
| GTAAGGAA | 0.0866 |
| GTCTTGCA | 0.0651 |
| ATCCCCAC | -0.0707 |
| CGAGAAGC | -0.0725 |
| GCTAGGCC | -0.238 |
| AGACATTA | 0.201 |

| Sequence | PBM E-score |
| --- | --- |
| TATGTTCA | 0.324 (active) |
| ATGTTTCC | 0.236 |
| AGCATGTA | ≥ 0.413 (active) |
| GGCTAAAC | -0.0281 |
| CTCACGAA | 0.0184 |
| GATGTCTA | 0.23 |
| ACGACTTC | 0.0231 |
| CAAGCTAG | -0.0491 |
| CGTAGTTA | 0.157 |
| CGGCTATC | -0.134 |
| GAGACACC | -0.0907 |
| GCTGCCGA | -0.282 |
| GTCCCTAA | -0.0722 |
| CATACATG | 0.44 (active) |
| ATGTAAAC | 0.36 (active) |
| CTGTACTA | 0.156 |
| TACTTTAA | 0.115 |
| CCATGAAA | 0.00449 |
| CTACATAA | 0.22 |
| ATTATCAG | 0.0887 |
| AACATCTA | 0.252 |
| CCGCAGAA | -0.0611 |
| ATAACAGG | 0.155 |
| AGTTAACA | 0.265 |
